Source: PubChem BioAssay
A selection: hits, their analogues and other compounds. The true share with any hit is near 0.93%.
TexasRed fluor = Total Fluorescence Counterscreen for Inhibitors of the Interaction of Thyroid Hormone Receptor and Steroid Receptor Coregulator 2. 280,000 compounds, 0.29% hits. TRb/SRC2 Texas Red total fluorescence interference. Potency, µM (doses to about 106 µM); active means well fitted curve in either direction with a large enough effect; inconclusive means small, poorly fitted or top-dose-only effect
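Human TRb ligand-binding domain at 0.6 uM with 20 nM Texas Red SRC2 peptide in Tris buffer containing 1 uM T3 and 5% DMSO, incubated with compound 5 h at ambient temperature. Total fluorescence (555/632 nm) calculated as parallel + 2 × perpendicular.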
FBPA coupling cs = qHTS Assay for Inhibitors of Fructose-1,6-bisphosphate Aldolase from Giardia Lamblia: Coupling assay counterscreen; coupling enzyme system counterscreen, AmpLite Red fluorescence; activity change, negative = inhibition, % at 58.2 µM, hits read low; 290,000 compounds, 0.67% hits; AID 2472, 2010; in the data active means activity change below about -30%
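Compounds tested against the coupling enzymes alone at 57.5 uM final; readout was AmpLite Red fluorescence (525/598 nm) after 20 min at RT.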
GoLoco inh red = qHTS Assay for Inhibitors of RGS12 GoLoco Motif Activity (Red Fluorophore). Guanine nucleotide-binding protein G(i) subunit alpha-1 (Homo sapiens), P63096. Gai1:RGS12 GoLoco peptide FP, rhodamine, 10 min. Potency, µM (titrated, usually from 61.6 µM), usual class: inhibitors. 230,000 compounds, 0.44% hits; active means well fitted inhibition curve with a large enough effect, not every such curve was filed as active; inactive means no such curve, though single readings can be large or run the other way; further: nearly all actives have a fitted effect of over 30% in size
TRb-SRC2 inh = qHTS for Inhibitors of the Interaction of Thyroid Hormone Receptor and Steroid Receptor Coregulator 2; Thyroid hormone receptor beta (Homo sapiens), P10828; TRbeta-SRC2 peptide binding, fluorescence polarization; receptor liganded with 1 µM T3; Potency, µM (highest dose often 106 µM), hits mostly inhibitors; 280,000 compounds, 0.065% hits; AID 1469, 2008; active means well fitted inhibition curve with a large enough effect; inconclusive means small, poorly fitted or top-dose-only effect, or effect the other way; further: nearly all actives have a fitted effect of over 50% in size
Target sequence (P10828 whole entry, looked up): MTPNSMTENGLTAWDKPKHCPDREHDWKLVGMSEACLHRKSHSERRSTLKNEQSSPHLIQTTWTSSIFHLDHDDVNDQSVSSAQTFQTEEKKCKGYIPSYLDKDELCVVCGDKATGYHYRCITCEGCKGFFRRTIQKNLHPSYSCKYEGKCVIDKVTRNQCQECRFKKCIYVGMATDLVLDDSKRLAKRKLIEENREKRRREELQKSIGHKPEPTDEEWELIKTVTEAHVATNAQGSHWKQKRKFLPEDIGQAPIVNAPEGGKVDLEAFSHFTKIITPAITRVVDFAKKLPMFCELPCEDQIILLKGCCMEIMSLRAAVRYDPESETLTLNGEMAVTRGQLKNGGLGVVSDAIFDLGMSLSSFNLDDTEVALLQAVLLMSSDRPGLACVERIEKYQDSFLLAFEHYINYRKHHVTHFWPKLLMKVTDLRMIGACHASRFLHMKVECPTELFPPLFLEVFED
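Fluorescence polarization of 20 nM Texas Red SRC2 peptide (20-aa NR interaction domain) bound to 0.6 uM human TRb ligand-binding domain, with 1 uM T3, after 5 hr at ambient temperature; inhibition seen as decreased polarization.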
Hits are given with their value; i = inactive; ? = inconclusive; nt = not tested or not shown; ! = not confirmed by another sample; [ ] = dose if it differs, or a comment.

SMILES	TexasRed fluor	FBPA coupling cs	GoLoco inh red	TRb-SRC2 inh
Cc1ccc(NC(=O)CSc2nc3nccnc3c(=O)n2CCc2c[nH]c3ccccc23)cc1	25.1µM[quencher]	nt	nt	?
Cc1ccc(C(=O)c2c(C)oc3c2C(=O)C(=O)c2ccccc2-3)cc1	i	-79	i	?
O=C(Cl)c1cccc(C(=O)Cl)c1	i	nt	nt	i
O=C1/C(=N\S(=O)(=O)c2cccs2)C([n+]2cccc(Cc3ccccc3)c2)=C([O-])c2ccccc21	i	-38	i	i
CCOC(=O)NNc1ccc2nonc2c1[N+](=O)[O-]	i	-44.1	i	i
Cc1ccn2c(=O)cc(COc3cccc(NC(=O)Nc4cccc(Cl)c4C)c3)nc2c1	i	nt	nt	i
Cc1cccc(NC(=O)CSc2nc(C3CCCC3)nc3c2c(=O)n(C)c(=O)n3C)c1C	i	nt	nt	i
CCC1(CC)Cc2ccccc2C2=C(C(=O)N3CCCCC3)C(=O)C(=O)N21	i	-34	i	i
CCOC(=O)/C(=N/Nc1ccccc1)N1CCCc2ccccc21	i	i	i	i
COC(=O)CCC(=O)OC1(C)C(=O)C=C2C=C(C3CC3)N(c3cccc(C#N)c3)C=C2C1=O (configuration not stated)	i[11.2 µM]	-32!	i[14.2 µM]	i[11.2 µM]
COc1ccc2oc(-c3ccc(C)c(NC(=O)c4ccc(N5CCCCC5)c([N+](=O)[O-])c4)c3)nc2c1	i	nt	nt	i
O=C(c1ccc(Cl)cc1)c1ccc(CN2C(=O)c3ccccc3C2=O)o1	i	i	i	i
CN1CC(C(=O)O)Cc2c1ccc1ccccc21 (configuration not stated)	i	-46	i	i
Cc1cc(C)n(/N=C\c2c(O)ccc3ccccc23)c(=O)c1C(N)=O	i	-32.4	i	i
Cc1cc(C)n2nc(SCC(=O)Nc3ccccc3)nc2n1	i	i	i	i
Cc1ccc(NC(=O)C2CCCN2S(=O)(=O)c2ccc3nc(-c4ccccc4)[nH]c3c2)cc1F (configuration not stated)	i	nt	nt	i
O=C(O)CCCn1cc(NC(=O)c2cc(F)c(F)cc2Cl)cn1	i	-34	i	i
CCS(=O)(=O)c1ncc(Cl)c(C(=O)Nc2ccc(S(=O)(=O)N(C)c3ccccc3)cc2)n1	i	i	nt	i
CC1(C)CC(N2CCCC2)=CC(=[N+]2CCCCC2)C1	i	i	6.3µM	i
COCCN1C=C2C(=O)C(C)(OC(=O)CCC(=O)OC)C(=O)C=C2C=C1C1CC1 (configuration not stated)	i[11.2 µM]	-45	i[14.2 µM]	i[11.2 µM]
O=C(Nc1ccccc1)c1ccc2nc(-c3ccco3)c(-c3ccco3)nc2c1	i	-38.1	i	i
CCOC(=O)c1ccc2c(c1)n(CCO)c(C)[n+]2CC	i	i	1.6µM	i
O=c1[nH][nH]c2c(N=Cc3ccccc3O)ccc(F)c12	i	-33.6	i	i
O=C(O)c1ccc2c3c(ncnc13)-c1ccccc1C2=O	i	i	17.8µM	i
CCc1ccc(NC(=O)C(=O)NCC(c2cccnc2)N2CCN(c3ccc(F)cc3)CC2)cc1 (configuration not stated)	100µM[quencher]	nt	nt	i
SMILES	TexasRed fluor	FBPA coupling cs	GoLoco inh red	TRb-SRC2 inh
Cc1cc(C)n(C)c(=O)c1C#N	i	i	i	i
Cc1cc(C)cc(NC(=O)Cn2c(C(F)(F)F)nc3ccccc32)c1	i	nt	nt	i
O=C(NCCc1ccccc1)c1nnc(Cc2cccc(F)c2)o1	0.0056µM[quencher]	nt	nt	i
COc1cccc(CNC(=O)C2CCN(c3ncnc4c3nc3n4CCCCC3)CC2)c1	20µM[quencher]	i	nt	i
Cc1noc(C)c1-c1cc(N(C)Cc2ccco2)ncn1	nt	i	i	nt
CC(C)(C)Nc1nc(C#N)nc(Nc2ccccc2)n1	nt	i	nt	nt
CC1=CC2C3CC(C=C3C)C2C1 (configuration not stated)	i	nt	nt	i
CCOC(=O)c1c(NC(C)=O)c2c3c(sc2n1Cc1nc(-c2ccccc2C)oc1C)CCCC3	i	nt	nt	i
CCOC(=O)C1=NN(c2ccc(Cl)cc2Cl)C(C)(C(=O)OCC)C1 (configuration not stated)	i	nt	nt	i
CCn1c(/C=C/N(C(C)=O)c2ccccc2)[n+](CCCS(=O)(=O)[O-])c2cc(Cl)c(Cl)cc21	i	i	i	i
O=C(NCc1cccc(F)c1)C1CCN(C(=O)c2sccc2-n2cccc2)CC1	25µM![quencher]	i	i	i
Cc1ccc(C(=O)c2ccccc2)cc1	i	nt	nt	i
CCN1/C(=C/c2sc(-c3ccccc3C)c[n+]2C)Sc2ccccc21	i	i	10µM	i
CCOC(=O)N1CCN(C2=Nc3cccc4cccc2c34)CC1	i	-56.6	i	i
CC1(C)CC(NNCCC#N)=CC(=[N+]2CCCC2)C1	i	i	i	i
CC/C=C\CCOC(=O)c1ccccc1O	i	nt	nt	i
Cn1ccnc1SCC(=O)c1ccc2ccccc2c1	i	i	i	i
CCN(c1ccccc1)S(=O)(=O)c1ccc(NC(=O)c2nc(S(C)(=O)=O)ncc2Cl)cc1	1.8µM[quencher]	nt	nt	i
CCOc1ccc(C(=O)Cn2c(=O)n3nc(CCn4nc(C)cc4C)nc3c3cc(OC)c(OC)cc32)cc1	?	nt	nt	i
CN1CC(O)C2=CC(=O)C(=O)C=C21 (configuration not stated)	?	nt	3.5µM	i
Cc1ccc(CN2CCN(Cc3ccc(C)o3)[C@@H](C)C2)o1	nt	nt	i[14.2 µM]	nt
CCCCNC(=O)c1ccc2nc(-c3ccco3)c(-c3ccco3)nc2c1	i	-39.3	i	i
Cc1ccc(C)c(CN2C(=O)COc3ccc(C(=O)c4ccccc4C(=O)O)cc32)c1	i	-34.7	i	i
O=C(NCCCO)c1ccc2nc(-c3ccco3)c(-c3ccco3)nc2c1	?	i	i	i
CC1=C(C(N)=O)C(c2ccc(F)cc2)n2nc(-c3ccc(N(C)C)cc3)nc2N1 (configuration not stated)	i	nt	nt	i
SMILES	TexasRed fluor	FBPA coupling cs	GoLoco inh red	TRb-SRC2 inh
N#Cc1c(N(CCO)CCO)nc(N)c2c(N)nc3c(c12)CC(=O)N3Cc1cccs1	i	-31	i	i
CC(=O)OC1CC(OC(C)=O)[C@]2(C)C(CC(O)[C@]3(C)C2CC[C@@]2(C)C(c4ccoc4)OC(=O)C4O[C@]432)C1(C)C (some centres not stated)	i	i	i	i
C[n+]1ccc(C(=O)N/N=C/c2ccco2)cc1	i	i	0.89µM	i
COc1ccc(Br)cc1CNC(=O)C1CCCCN1S(=O)(=O)c1ccc(F)cc1 (configuration not stated)	i	nt	nt	i
COc1ccc(-n2c(=O)c3ccccc3n(CC(=O)NCCc3ccccc3)c2=O)c(OC)c1	i	nt	nt	i
O=C(CSc1ccc(-c2ccco2)nn1)N1CCCCC1	i	-47	i	i
CN1CCN(C(=O)Cn2c(-c3cccs3)cc3cc(Cl)ccc32)CC1	112µM[quencher]	nt	nt	i
NC(=O)CN1C(=O)C2(SCC(=O)N2c2cccc(F)c2)c2ccccc21 (configuration not stated)	i	nt	nt	i
Cc1cc(C(=O)COC(=O)CNS(=O)(=O)c2ccc3ccccc3c2)c(C)n1-c1ccccc1	200µM[quencher]	i	i	i
Cc1ccc(CNc2ncnc3onc(-c4ccc(F)cc4)c23)cc1	0.0891µM[quencher]	nt	nt	i
